Target: C1orf114
Test: pooled miR-30 sensor sort-seq; sequence = guide strand
Conditions: shRNA

Going from TTAGCTTCTAGTCGGAGCTGTC to TTCTTGTCCAAAATCATTGGAA, the sensor-assay potency score (higher = more potent) falls from -0.331 to -0.446.

First: TTTTCCATCTCTCTCTACCAGT
Second: TACTATGTCATTCTCTCTCTTT
The sensor-assay potency score (higher = more potent) of the first is lower: -0.549 for the first, -0.145 for the second.

Going from TTGGTTAATATTCTCTTCCTTC to TTCTTTCATCTGCTCTTCGTGC, the sensor-assay potency score (higher = more potent) falls from -0.217 to -0.834.

First: TTCTAGTGGAGGAACTTCCAAA
Second: TTCTCCATAATATATCTCCTTA
The sensor-assay potency score (higher = more potent) of the first is lower: -0.899 for the first, -0.58 for the second.

Compared with TTTTCTTTTGCAACCACGCTTT, TTCTTGATTCTGTAGAAGCTTG is lower in sensor-assay potency score (higher = more potent): -0.00106 for the first, -0.732 for the second.

Going from TTTGTAGTTCTTTCTGTCGAGG to TAGTAGTGTCTTCTAGTGGAGG, the sensor-assay potency score (higher = more potent) falls from -0.841 to -0.965.

Target: C1orf115
Test: as above
Conditions: shRNA

First: TCTGACTCTAGTAACATCCTCT
Second: TTGAGGAATAAACAGCTCCTTA
The sensor-assay potency score (higher = more potent) of the first is higher: 0.697 for the first, -1.12 for the second.

Compared with TTCAAGTCTGAGATGCTCCAGG, TTCCTCCGGTACCTCTTCCTGG is lower in sensor-assay potency score (higher = more potent): 0.617 for the first, -1.14 for the second.

Going from TCTAGTAACATCCTCTTCCTCC to TTTTCTCTTCCAAATATGCTGT, the sensor-assay potency score (higher = more potent) falls from 0.254 to -0.444.

For TTCTCTTCCAAATATGCTGTGT, the sensor-assay potency score (higher = more potent) was -0.325.
